For ten molecules, Potency and outcome results are on record in PubChem BioAssay (Tox21).

Unmarked numbers belong to inactive results. Results filed as inconclusive are left out. Calls of active or inactive are those of the source. Unless noted, calls follow the shape of the dose curve; as a rule, active = well fitted curve in the direction sought with a large enough effect in the repeat runs; inconclusive = weak or mixed curves; inactive = no such curve, though single readings can be large; an effect the other way counts as inactive or inconclusive.

The nature of assay [1]: qHTS assay to identify small molecule antagonists of the estrogen related receptor (ERR) signaling pathway from Tox21 library - cell viability counter screen (AID 1224834). Also: nearly all actives have a fitted effect of over 30% in size. Also: potency is read from the fitted curve at half-maximal effect. The procedure, abridged:
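Cytotoxicity of test substances is gauged in the same ERR cells used for the antagonist screen, after 17.5 h of compound treatment at 37 C, by CellTiter-Fluor fluorescence measured after 30 min.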

In assay [2] the target is Luciferin 4-monooxygenase (Photinus pyralis) (UniProt P08659). In words: qHTS assay to identify small molecule inhibitors of firefly luciferase (AID 1224835). Also: nearly all actives have a fitted effect of over 25% in size. Also: potency is read from the fitted curve at half-maximal effect. The procedure, abridged: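 Biochemical qHTS: compounds run as interplate titrations against purified firefly enzyme, with D-luciferin and ATP each at its KM concentration. Light output recorded by CCD imaging.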
Chain of Luciferin 4-monooxygenase (Photinus pyralis) (P08659 whole entry, looked up): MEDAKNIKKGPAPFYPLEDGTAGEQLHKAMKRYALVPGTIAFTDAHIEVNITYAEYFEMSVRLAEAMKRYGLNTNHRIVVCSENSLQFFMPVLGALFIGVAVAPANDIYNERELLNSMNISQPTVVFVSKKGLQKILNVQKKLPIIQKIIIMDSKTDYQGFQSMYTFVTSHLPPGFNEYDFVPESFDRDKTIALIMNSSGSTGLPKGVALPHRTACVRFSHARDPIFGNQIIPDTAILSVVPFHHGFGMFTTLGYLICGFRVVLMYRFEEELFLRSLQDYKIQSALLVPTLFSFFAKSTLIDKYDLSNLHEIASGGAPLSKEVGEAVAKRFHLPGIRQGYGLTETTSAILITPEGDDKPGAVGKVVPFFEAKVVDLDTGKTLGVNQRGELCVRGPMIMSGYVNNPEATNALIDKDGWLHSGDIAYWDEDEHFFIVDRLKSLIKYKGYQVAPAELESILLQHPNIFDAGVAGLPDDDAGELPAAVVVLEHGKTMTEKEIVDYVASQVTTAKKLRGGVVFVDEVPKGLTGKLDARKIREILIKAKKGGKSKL
For orientation: In qHTS, concentration-response curves come from the screen itself.

Assay [3] is described as follows: qHTS assay to identify small molecule agonists of the constitutive androstane receptor (CAR) signaling pathway - cell viability counter screen (AID 1224836). Also: series mostly up to about 92 µM; nearly all actives have a fitted effect of over 45% in size. Summed up:
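Fluorescence from CellTiter-Fluor indicates live cells after 23 h exposure. The human hepatoma line expresses hCAR and a CYP2B6-2.2kb reporter. Incubation medium contains 0.75 uM PK11195 (final).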

A short description of assay [4]: qHTS assay to identify small molecule antagonists of the constitutive androstane receptor (CAR) signaling pathway - cell viability counter screen (AID 1224837). Also: series mostly up to about 92 µM; nearly all actives have a fitted effect of over 45% in size. Summed up: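 Multiplexed cytotoxicity read-out for the CAR antagonist screen: double-stable HepG2-CYP2B6-hCAR cells co-treated with 50 nM CITCO (final) and compound over 15 concentrations, incubated 23 hr, then assessed by CellTiter-Fluor fluorescence.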

Assay [5] is described as follows: qHTS assay to identify small molecule antagonists of the estrogen related receptor signaling pathway with the pleiotropic PPARgamma coactivator (PGC) from Tox21 10K library - cell viability counter screen (AID 1224840; active = well fitted cell-killing curve with a large enough effect in the repeat runs, not every such curve was filed as active; also: nearly all actives have a fitted effect of over 40% in size). Summed up:
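Step one, plate 2,000 PGC/ERR cells per well; step two, incubate 6 h at 37 C/5% CO2; step three, pin-transfer compounds; step four, incubate 17.5 h; step five, add CellTiter-Fluor and read fluorescence after 30 min.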

Assay [6] is described as follows: qHTS assay to identify small molecule agonists of the hypoxia (HIF-1) signaling pathway - cell viability counter screen (AID 1224844; calls by dose curve; also: nearly all actives have a fitted effect of over 50% in size; also: potency is read from the fitted curve at half-maximal effect). The procedure, abridged: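 Tox21 10K compounds were added to HRE-bla ME-180 cells (0.5% dialyzed FBS) and incubated 17 hrs at 37C; ATP-based CellTiter-Glo luminescence then reported cell viability in the same wells.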
The nature of assay [7]: qHTS assay to identify small molecule agonists of H2AX (AID 1224845; active = well fitted activation curve with a large enough effect in the signal ratio in the repeat runs, not every such curve was filed as active; the % refers to the signal ratio; also: potency is read from the fitted curve at half-maximal effect). Summed up:
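Wild-type CHO-K1 cells, plated overnight, exposed 3hr at 37C to 15 concentrations (0.76% DMSO final). Lysed, then HTRF anti-pH2AX (S139) cryptate and anti-H2AX-d2 antibodies, 24 hr room temperature; 665/620 nm emission read.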

Assay [8] is described as follows: qHTS assay to identify small molecule agonists of the hypoxia (HIF-1) signaling pathway (AID 1224846; active = well fitted activation curve with a large enough effect in the signal ratio in the repeat runs, not every such curve was filed as active; the % refers to the signal ratio). Summed up:
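Steps: seed ME-180 HRE-bla cells (2,000/well, 0.5% dialyzed FBS); incubate 5 hrs at 37C; pin-transfer compounds or DMSO; incubate 17 hrs; add LiveBLAzer B/G substrate CCF4-AM; measure reporter activation by FRET.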

Assay [9] can be described thus: qHTS assay to identify small molecule agonists of H2AX - cell viability counter screen (AID 1224847; calls by dose curve; also: top concentration of the series differs between compounds; nearly all actives have a fitted effect of over 30% in size). Summed up:
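Viability of CHO-K1 (wild type) cells after 3 hr compound exposure was measured by CellTiter-Glo luminescence.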

A short description of assay [10]: qHTS RealTime-Glo MT Cell Viability Assay in HepG2 cells - 24 hour (AID 1224867). Also: nearly all actives have a fitted effect of over 50% in size. The procedure, abridged: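 HepG2 cells were seeded at 600 cells/well together with NanoLuc luciferase and a cell-permeant prosubstrate, preincubated 5 h at 37 C/5% CO2, then pin-dosed with compounds in DMSO. Nonlytic luminescence from viable cells was read at each time point.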
Assay [11] is described as follows: qHTS RealTime-Glo MT Cell Viability Assay in HEK293 cells - 32 hour (AID 1224868). Also: nearly all actives have a fitted effect of over 50% in size. Also: potency is read from the fitted curve at half-maximal effect. Summed up: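 HEK293 cells were seeded at 600 cells/well together with NanoLuc luciferase and cell-permeant prosubstrate, preincubated 5 h at 37 C/5% CO2, then given compound in DMSO by pintool. Luminescence from viable-cell prosubstrate reduction was read repeatedly over 40 h.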

Assay [12] can be described thus: A CellTox Green Cytotoxicity Assay to monitor cytotoxicity in HEK293 cells - 0 hour (AID 1224869). Also: nearly all actives have a fitted effect of over 50% in size. Summed up: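 Cytotoxicity was tracked continuously in HEK293 cells by a DNA-binding dye excluded from viable cells. Compounds were transferred in DMSO 5 h after seeding; fluorescence was recorded at intervals up to 40 h.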
In assay [13] the target is Thyrotropin receptor (Homo sapiens) (UniProt P16473). Put plainly: qHTS assay to identify small molecule agonists of the thyroid stimulating hormone receptor (TSHR) signaling pathway (AID 1224843; calls by dose curve; also: nearly all actives have a fitted effect of over 45% in size). The procedure, abridged:
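Steps: seed 800 TSHR-HEK293 cells per well; add test compound and hold 30 min at ambient temperature; dispense cAMP-d2 then anti-cAMP cryptate; incubate 1 h at ambient; measure fluorescence intensity.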

Assay [14] addresses Nuclear receptor subfamily 1 group I member 3 (Homo sapiens) (UniProt Q14994). In words: qHTS assay to identify small molecule agonists of the constitutive androstane receptor (CAR) signaling pathway (AID 1224839). Also: nearly all actives have a fitted effect of over 15% in size. Also: potency is read from the fitted curve at half-maximal effect.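 As to activation: HepG2 cells stably carrying human CAR and a CYP2B6 luciferase reporter; series mostly up to about 92 µM.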 The procedure, abridged: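 Stable hCAR/CYP2B6-2.2kb HepG2 line in DMEM with 10% FBS; compounds (15 concentrations) and 0.75 uM PK11195 final, 24 h at 37 C/5% CO2, then ONE-Glo luminescence after 30 min.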

Assay [15] can be described thus: qHTS assay to identify small molecule antagonists of the estrogen related receptor signaling pathway with the pleiotropic PPARgamma coactivator (PGC) from Tox21 10K library (AID 1224841; call rule not given here). The procedure, abridged: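 Antagonism in this quantitative HTS is taken from loss of luciferase signal in PGC/ERR cells. Cells (2,000/well) are treated with compounds in DMSO after a 6 h settling period and read by One-Glo luminescence after 18 h.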

Assay [16] in a line: qHTS assay to identify small molecule agonists of the estrogen related receptor signaling pathway with the pleiotropic PPARgamma coactivator (PGC) from Tox21 10K library (AID 1224842). Also: nearly all actives have a fitted effect of over 15% in size. The procedure, abridged:
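PGC/ERR reporter cell line, 2,000 cells per well, incubated 6 h at 37 C before 23 nL compound in DMSO was added. After 18 h at 37 C, One-Glo luminescence read following 30 min at room temperature.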

Assay [17] is described as follows: qHTS assay to identify small molecule antagonists of the estrogen related receptor (ERR) signaling pathway from Tox21 library (AID 1224848). Also: nearly all actives have a fitted effect of over 50% in size. Summed up: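 Luminescent reporter read-out (ONE-Glo) from NTP's ERR cell line after 18 h treatment at 37 C with DMSO-dissolved Tox21 compounds; cells pre-plated 6 h beforehand at 2,000 per well.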

Chain of Thyrotropin receptor (Homo sapiens) (P16473 whole entry, looked up): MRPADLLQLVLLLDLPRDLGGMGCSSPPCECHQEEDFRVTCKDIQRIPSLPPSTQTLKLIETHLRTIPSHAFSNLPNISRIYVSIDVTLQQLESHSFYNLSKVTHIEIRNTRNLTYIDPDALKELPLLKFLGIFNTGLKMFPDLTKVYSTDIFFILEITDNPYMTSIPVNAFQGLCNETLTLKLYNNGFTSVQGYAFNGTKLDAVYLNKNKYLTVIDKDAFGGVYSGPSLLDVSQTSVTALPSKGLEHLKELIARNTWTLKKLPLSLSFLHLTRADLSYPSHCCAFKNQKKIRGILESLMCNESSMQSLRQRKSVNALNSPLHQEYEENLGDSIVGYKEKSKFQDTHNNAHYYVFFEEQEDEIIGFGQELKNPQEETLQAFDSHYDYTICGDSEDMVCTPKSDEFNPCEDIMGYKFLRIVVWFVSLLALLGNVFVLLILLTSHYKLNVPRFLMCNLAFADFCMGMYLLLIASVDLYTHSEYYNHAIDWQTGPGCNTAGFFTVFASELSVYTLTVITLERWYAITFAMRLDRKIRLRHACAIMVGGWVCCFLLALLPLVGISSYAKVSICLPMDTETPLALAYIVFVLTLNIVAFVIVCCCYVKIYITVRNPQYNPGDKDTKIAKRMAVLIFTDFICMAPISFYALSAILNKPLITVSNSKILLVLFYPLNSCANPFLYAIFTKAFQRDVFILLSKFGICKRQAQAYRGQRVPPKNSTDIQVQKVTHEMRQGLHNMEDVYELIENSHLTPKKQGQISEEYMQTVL
Chain of Nuclear receptor subfamily 1 group I member 3 (Homo sapiens) (Q14994 whole entry, looked up): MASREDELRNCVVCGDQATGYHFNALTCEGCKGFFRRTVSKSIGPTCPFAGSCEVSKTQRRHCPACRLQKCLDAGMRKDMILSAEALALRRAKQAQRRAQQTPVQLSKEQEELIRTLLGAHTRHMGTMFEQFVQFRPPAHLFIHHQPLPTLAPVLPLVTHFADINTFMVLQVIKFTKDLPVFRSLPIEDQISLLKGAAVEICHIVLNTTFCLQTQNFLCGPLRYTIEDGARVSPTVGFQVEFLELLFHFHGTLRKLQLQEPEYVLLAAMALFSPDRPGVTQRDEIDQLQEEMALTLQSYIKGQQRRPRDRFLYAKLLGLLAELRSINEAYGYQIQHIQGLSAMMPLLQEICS

Consider `CCC(C(=O)OCCOCCN(CC)CC)c1ccccc1` (centres undefined), for which the Potency entry in assay [1], in [2], in assay [3], in assay [4], in assay [5] and in [6] was “inactive” throughout. For the same molecule, the Potency entry in assay [7], in assay [9], in [10], in assay [11] and in assay [12] was “inactive” in each case. The result in assay [8] was inactive.

Consider `CC(C)=CC=O`, for which the Potency result in assay [1], in assay [2], in assay [3], in assay [4], in [5] and in assay [6] was “inactive” each time. The Potency result in [7], in [9], in assay [10], in assay [11] and in [12] was “inactive” throughout. Besides, in assay [8], the result was inactive.

For `Nc1nc(Cl)nc2c1ncn2[C@@H]1O[C@H](CO)[C@@H](O)[C@@H]1F`, the Potency result in assay [1], in assay [2], in [3], in assay [4], in assay [5] and in [13] was “inactive” in each case. The Potency entry in assay [6], in [9], in assay [10] and in [12] was “inactive” in each case. For the same molecule, the Potency in [7] was 1.56 µM (active); in assay [11], 4.77 µM (active). In [8], the result was inactive.

As for `O=C1OCCN1/N=C/c1ccc([N+](=O)[O-])o1`, the Potency result in assay [1], in [2], in assay [3], in assay [14], in [5] and in [13] was “inactive” in each case. The Potency result in assay [6], in [10], in [11] and in [12] was “inactive” each time.

`CCC(C)=O`: the Potency entry in assay [1], in assay [2], in [3], in [4], in assay [5] and in assay [15] was “inactive” each time. Moreover, the Potency entry in [16], in assay [6], in assay [17], in assay [10], in assay [11] and in [12] was “inactive” in each case.

Take `CC(C)CCCCCCOC(=O)CCCCC(=O)OCCCCCCC(C)C`: the Potency entry in [1], in [2], in assay [3], in [4], in assay [5] and in assay [6] was “inactive” throughout. Further, the Potency entry in assay [7], in [9], in [10], in assay [11] and in assay [12] was “inactive” in each case. Further, the result in assay [8] was inactive.

With `CC(CCO)CCc1ccccc1` (centres undefined), the Potency entry in [1], in assay [2], in [3], in [4], in assay [5] and in assay [6] was “inactive” in each case. Moreover, the Potency entry in assay [7], in [9], in assay [10] and in assay [11] was “inactive” throughout. For the same molecule, the call in assay [8] was inactive.

In the case of `CCOC(=O)OCC`, the Potency result in assay [1], in assay [2], in assay [3], in assay [4], in assay [5] and in [13] was “inactive” in each case. Further, the Potency entry in [6], in assay [7], in assay [9], in [10] and in assay [11] was “inactive” in each case. In addition, the molecule was called inactive in [8].

Consider `CC1=C(/C=C/C(C)=C\C=C\C(C)=C\C(=O)O)C(C)(C)CCC1`, for which the Potency in assay [1] was 54.5 µM (active); in assay [2] it was 39.9 µM (active); in [14] it was 24.3 µM (active); in assay [6] it was 49 µM (active). For the same molecule, the Potency entry in [3], in assay [9], in assay [11] and in assay [12] was “inactive” each time.

As for `Cn1c(=O)c2c(ncn2CC(=O)O)n(C)c1=O`, the Potency result in assay [1], in assay [2], in assay [3], in assay [4], in assay [5] and in [13] was “inactive” each time. In addition, the Potency entry in assay [6], in [7], in assay [9], in assay [10], in [11] and in assay [12] was “inactive” each time.
